Shiga inhibitor: Shiga toxin inhibition | 290,000 tested, 9.2% active | AID 2315 | inhibition, % at 38.7 µM | Vero cells, Shiga toxin protein synthesis inhibition reporter; in the data active = inhibition mostly above about 28%, no sharp cut-off; inactive = mostly below about 43%; note: 0% is about no effect
Pf growth 96h: P. falciparum growth inhibition at 96 hour, primary screen for plastid delayed-death inhibitors | Potency, µM (top dose mostly 28.7 µM), for the others: top-dose activity change, negative = inhibition, most hits filed as inhibitors | AID 504834 | 320,000 tested, 6.9% active | P. falciparum luciferase reporter growth, 96 h; note: potency is the fitted concentration of half-maximal effect; % is set by controls: 0 for no effect and ±100 for the full control effect
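Erythrocytes infected with luciferase-expressing P. falciparum were dispensed at 2% hematocrit and 0.05% parasitemia (final), then incubated with compounds 96 hours at 37 C in 5% CO2. Luminescence after detection reagent addition reported growth.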
AMA1-RON2 inh: inhibitors of Plasmodium falciparum AMA1-RON2 interaction; Potency, µM (titrated, usually from 58.2 µM), for the others: at the highest dose activity change, negative = inhibition, actives largely listed as inhibitors; 360,000 tested, 0.2% active; AlphaScreen AMA1-biotinylated RON2 peptide binding; AID 720542;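 note: potency is the fitted concentration of half-maximal effect; 0% = vehicle wells and -100% = peptide control; nearly all actives have a fitted effect of over 45% in size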
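AMA1 (3D7) with his tag at 25 nM final met compounds first, then biotinylated RON2 peptide at 25 nM; detection used donor plus acceptor beads, 10 µg/mL apiece, read by AlphaScreen after 30 min at room temperature.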
SARS PLpro yeast: blocks SARS-CoV papain-like protease in a yeast assay | S. cerevisiae expressing SARS-CoV PLpro, growth rescue | Potency, µM (doses to about 32.9 µM), inactives show top-dose activity, positive = growth rescue, most hits filed as activators | 330,000 tested, 0.19% active | AID 485353; calls by dose curve; note: potency is the fitted concentration of half-maximal effect; 0% is about no effect; nearly all actives have a fitted effect of over 55% in size
CHX counter: affects cycloheximide protein synthesis inhibition readout, counter-screen; 300,000 tested, 12% active; max response, %; cell reporter, cycloheximide protein synthesis inhibition counterscreen; AID 2314; in the data active = max response mostly above about 13%, no sharp cut-off; inactive = mostly below about 14%; note: read at 38.3 µM for the half of the compounds with a filed dose; 0% is about no effect
Pf growth 48h: inhibits P. falciparum growth in the first generation, 48 h | P. falciparum luciferase growth in erythrocytes, 48 h | Potency, µM (series often up to 28.7 µM), without a hit: top-dose activity change, negative = inhibition, actives largely listed as inhibitors | 310,000 tested, 5.9% active | AID 504832; note: potency is the fitted concentration of half-maximal effect; % is set by controls: 0 for no effect and ±100 for the full control effect
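In quantitative HTS format, infected erythrocytes bearing luciferase-reporter parasites were treated for a single generation at 37 C. Luminescence after adding detection reagent served as the growth measure.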
* hit, by the source's call; i = inactive; ? = inconclusive; . = no result shown; [ ] = remark or other dose. Rows were chosen to be rich in hits. Some 19% of all compounds tested hit in one or more screens of this group. Unless noted, calls come from the whole dose curve; as a rule, active = well fitted curve in the direction sought with a large enough effect; inconclusive = small, poorly fitted or top-dose-only effect, or another doubt; inactive = no such curve, though single readings can be large; an effect the other way counts as inactive or inconclusive.

SMILES	Shiga inhibitor	Pf growth 96h	AMA1-RON2 inh	SARS PLpro yeast	CHX counter	Pf growth 48h
COC(=O)c1sccc1NC(=O)Nc1cc(C)cc(C)c1	80.0*	4.65µM*	-13.4%	-6.7%	47.5*	55.1%
CCCCn1c(N)c(N(CC(C)C)C(=O)C2CCN(S(=O)(=O)c3ccc(C)c(C)c3)CC2)c(=O)[nH]c1=O	-12.3	2.33µM*	-8.6%	4.0%	-1.5	2.62µM*
O=c1c(-c2ccccc2Cl)coc2c(CN3CCCCC3)c(O)ccc12	-5.6	?	16.3%	2.6%	1.4	?
COc1ccc(S(=O)(=O)N2CCC(C(=O)NCCC(=O)NCc3cccnc3)CC2)cc1	.	.	0.0%	.	.	.
CCCCC(=O)NC(c1ccc(Cl)cc1)c1ccc2cccnc2c1O (stereo not given)	.	.	79.2%	.	.	.
Cc1ccccc1NC1=C/C(=N\S(=O)(=O)c2cccs2)c2ccccc2C1=O	-25.6	.	8.91µM*	-28.4%	7.4	0.0928µM*
CC1CN(C(=O)CCC(=O)NCc2ccccc2Cl)c2ccccc2S1 (stereo not given)	11.8	8.28µM*	20.8%	-1.5%	-1.9	-9.2%
Cc1nn(-c2ccc(Cl)cc2)c(Cl)c1/C=N/NC(=O)c1ccc(NS(=O)(=O)c2cccs2)cc1	.	.	79.6%	.	.	.
COc1ccc(NC(=O)c2cccs2)cc1	78.1*	?	15.5%	-45.1%	40.6*	332.6%
CC1=C(CC/C(C)=N/NC(N)=S)C(C)(C)CCC1	6.9	-21.6%	44.5%	14.1µM*	1.5	?
COCCNCC(=O)Nc1ccccc1Sc1ccccc1	-6.3	0.0%	-14.6%	-6.2%	2.7	19.1%
CCOc1ccccc1NC(=S)NCC1CCCO1 (stereo not given)	-5.0	30.0%	15.2%	3.6%	-2.6	7.0%
CC1CCc2ccccc2N1CC(=O)Nc1cccc(S(=O)(=O)N2CCCC2)c1 (stereo not given)	.	?	?	0.1%	.	11.7µM*
Cc1ccc(-n2nnnc2SCC(=O)NC(=O)Nc2ccc3c(c2)OCCO3)cc1	74.8*	-25.5%	3.1%	7.7%	23.5*	28.9%
Oc1ccc2c(c1)oc1cc(O)ccc12	63.3*	-24.5%	-3.3%	-2.3%	45.5*	59.9%
CN(C)CCNC(=O)C(C(=O)c1ccc(F)cc1)n1ccccc1=O (stereo not given)	-11.9	?	-1.5%	-0.9%	-1.5	39.6%
Cc1occc1C(=O)NNC(=S)NCc1ccc(Cl)cc1	27.5	18.2%	61.1%	0.2%	27.8*	31.3%
CCS(=O)(=O)Nc1c(C(=O)OC)[nH]c2ccccc12	3.5	.	-0.2%	4.7%	5.1	12.5%
COc1ccc(C2=NOC(C(=O)Nc3cc(C)on3)C2)cc1 (stereo not given)	-12.8	9.28µM*	-1.5%	4.8%	-7.2	.
OCC#CCSc1nnc(-c2ccccc2Br)o1	37.8	?	13.3%	-2.8%	26.8*	59.8%
CC(C)(C)OC(=O)NC(NC(=O)OCC1c2ccccc2-c2ccccc21)C(=O)O (stereo not given)	-3.1	.	.	.	-4.2	.
NS(=O)(=O)c1cccc(NC(=O)COC(=O)CCSc2ccccc2)c1	17.1	-2.9%	2.7%	-23.4%	-2.8	6.4%
CC(=O)Nc1ccc(OCc2ccc3c(c2)OCO3)cc1	166.6*	0.0%	1.5%	-9.7%	46.4*	64.6%
Cc1nc(N2CCOCC2)[nH]c(=O)c1C	5.6	37.0%	-0.6%	1.7%	5.7	39.7%
COc1ccc(CNC(=O)C[C@H]2C[C@H](C(=O)N(C(C)C)C(C)C)[C@@]3(C)c4[nH]c5cc(-c6ccco6)ccc5c4CCN3C2=O)cc1OC	.	.	-28.7%	-8.1%	.	.
SMILES	Shiga inhibitor	Pf growth 96h	AMA1-RON2 inh	SARS PLpro yeast	CHX counter	Pf growth 48h
CCCc1nc2oc3c(OC)ncnc3c2c2c1COC(C)(C)C2	-30.5	6.57µM*	-2.0%	2.3%	7.3	.
CNC(=O)/C(=C\c1ccco1)NC(=O)c1ccco1	-23.5	0.0%	6.2%	2.0%	1.5	9.28µM*
COc1cc(OC)c(CN2CCCN(C)CC2)cc1Br	.	?	13.8%	-0.9%	-1.3	-1.2%
Cc1ccsc1C(=O)NNC(=O)C1C2C=CC(C2)C1C(=O)O (stereo not given)	96.5*	10.5%	44.8%	-7.4%	120.7*	145.4%
CCC(C)c1ccc(NC(=O)COC(=O)c2nc3nccc(C)n3n2)cc1 (stereo not given)	35.5	56.2%	-1.6%	0.5%	12.4	33.9%
CCc1cccc(NC(=O)CN(c2ccc(OC)cc2)S(=O)(=O)c2c(C)n[nH]c2C)c1	-5.7	-7.1%	-13.7%	-1.7%	4.7	-35.4%
C=CCn1c(C)nc2ccccc2c1=O	-5.5	13.2%	8.9%	-0.6%	5.3	22.0%
Cc1noc(C)c1COc1ccc(C(=O)OCC(=O)N2c3ccccc3NC(=O)C2(C)C)cc1	6.7	?	-5.0%	-0.3%	-5.4	.
COc1ccc(N2CC(C(=O)Nc3nc4ccc(S(C)(=O)=O)cc4s3)CC2=O)cc1 (stereo not given)	9.2	-6.8%	?	11.8%	3.2	-17.7%
Cc1ccccc1CCN1CCCC(CN(C)C(=O)C(=O)c2ccco2)C1 (stereo not given)	36.9	10.0%	-17.3%	-0.2%	17.6*	29.5%
COC(=O)C(Cc1cccc(C)n1)(c1ccccc1)c1ccccc1	13.1	?	-5.9%	-2.0%	-6.0	9.28µM*
COc1ccccc1C(=O)NC(=O)COC(=O)Cn1cnc2c1c(=O)n(C)c(=O)n2C	.	15.5%	-8.4%	-4.3%	.	8.7%
Cc1ccc(NC2=NC3(CCCC3)N=C(N)N2)c(C)c1	-7.4	204.4%	-7.0%	0.6%	-3.4	?
C=CCOc1ccc(C(=O)Nc2ccc(OCC)cc2)cc1	39.1	4.15µM*	-11.8%	0.3%	7.3	0.0%
O=C(CSCCO)Nc1ccccc1	-13.6	46.6%	1.0%	.	1.2	0.3%
C/C(=N/OCc1ccc(Br)cc1)c1ccccn1	59.8*	441.1%	7.7%	18.9%	25.9*	i
Cn1c(=O)n(Cc2ccccc2)c(=O)c2c1nc1n2CCCN1CCc1ccccc1	-16.4	3.29µM*	-26.7%	-13.6%	-8.6	.
O=C(COc1ccccc1)Nc1nnc(S(=O)(=O)N2CCCCCC2)s1	-10.8	31.2%	4.1%	-7.7%	1.9	45.2%
CC(C)n1c(=O)c2ccccc2n1Cc1cn(Cc2ccccc2)nn1	.	.	16.0%	.	.	.
CC12CCC(C1)C(C)(C)C2=O (stereo not given)	.	-7.6%	.	.	.	4.6%

Screens as filed in PubChem.
